# PMK inhibit: inhibitors of Streptococcus pneumoniae phosphomevalonate kinase; purified PMK, PK/LDH-coupled NADH absorbance 340 nm; 0.49% of 65,000 active; inhibition, % at 10 µM;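 active = top-ranked compounds by inhibition in the single 10 µM screen, taking a fixed number of the strongest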
# A340 absorber: compound absorbs light at 340 nm; 65,000 tested, under 10 active; fold change at 10 µM; compound absorbance at 340 nm, fold over control;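 active = at 10 µM dose, initial 340 nm absorbance at least 2 fold that of control wells; inactive = change under 2 fold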;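 also: initial absorbance extrapolated from kinetic A340 decline of NADH oxidation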
# DPM-DC inhibit: S. pneumoniae DPM-DC inhibition; purified DPM-DC, PK/LDH coupled NADH fluorescence; 0.49% of 65,000 active; calls only at 10 µM;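 active = the 320 compounds with the highest percent inhibition in the single-dose primary screen, excluding strongly autofluorescent ones, cut at about 32% in these data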;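 also: kinetic rate of NADH fluorescence loss reporting ADP formed by the decarboxylase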
# MK inhibit: S. pneumoniae mevalonate kinase inhibition; purified MK, PK/LDH-coupled NADH absorbance 340 nm; inhibition, % at 10 µM; 0.48% of 65,000 active; AID 555;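 active = ranked among the strongest by inhibition in the single 10 µM screen, a fixed top-ranked set picked for dose follow-up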
# NADH coupling: inhibition of NAD/NADH coupling enzymes, library profiling | coupled PK/LDH NADH assays, four targets | IC50, µM (titrated, usually from 10 µM) | 0.02% of 65,000 active | AID 774;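 active = single-dose screening hits from any of four coupled enzyme assays that gave an IC50 when retested across doses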;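 also: the DPM-DC format reads NADH fluorescence rather than 340 nm absorbance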
# Fluor 339 460: intrinsic fluorescence of library compounds, ex339/em460 – biochemical, MLSMR library, data from DPM-DC assay, artefact control, profiling panel; fluorescence fold increase at 10 µM; compound autofluorescence, ex339/em460 nm, NADH buffer; hits give high values; 1 = no-compound wells, NADH background; AID 709; 5.5% of 65,000 active;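 active = at 10 µM, mean starting fluorescence two-fold or more over control wells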;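 also: signal is the first read of a kinetic run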
# A number is an active result; – = inactive; · = not tested or not shown; + = active, no number. The list is not random: actives were taken first. Their share in the collection is about 6.5%.
SMILES,PMK inhibit,A340 absorber,DPM-DC inhibit,MK inhibit,NADH coupling,Fluor 339 460
CCOC(=O)Cc1c(C)nc2cc(-c3ccc(Cl)cc3)[nH]n2c1=O,–,–,–,–,–,–
COc1cc2cc(C(=O)Nc3ccccc3)c(N)nc2cc1OC,–,–,·,–,–,2.3
CCOC(=O)/C(N=O)=C(\O)C1CCN(C(=O)OCC)CC1,–,–,–,–,–,–
CN(C)C(=O)COc1ccc2ccc(=O)oc2c1,–,–,·,–,–,2.2
O=c1c[n+]([O-])c2ccccc2n1OCc1ccccn1,–,–,–,–,–,–
COc1ccc(-c2cc(-c3cccs3)c(C#N)c(SCC(=O)NCc3ccco3)n2)cc1,–,–,–,–,–,2.5
CCCCNc1nc2c(c(=O)n(C)c(=O)n2C)n1CCC,26,–,–,–,–,–
O=C(O)c1cc(NCc2cccs2)ccc1N1CCOCC1,–,–,–,–,–,2.4
CSc1nc2[nH]c3c(c2c2nnnn12)CCCC3,–,–,·,–,–,2.3
O=C(Nc1ccc2c(c1)C(=O)N(C1CCCCC1)C2=O)C1CCCO1 (stereo unspecified),–,–,·,–,–,2.46
CCOC(=O)c1cc2c(=O)n3ccccc3nc2n(Cc2ccccc2)c1=N,–,–,·,–,–,2.5
Cc1c(C)c2cc(Cl)c(OCc3nn[nH]n3)cc2oc1=O,–,–,·,–,–,3.78
Cc1nn2c(-c3cccc(NC(=O)CSc4nc5ccccc5o4)c3)nnc2c2ccccc12,–,–,–,–,–,–
COc1ccc(CN2C(=O)c3cccnc3C2Nc2cc(Cl)c(OC)cc2OC)cc1 (stereo unspecified),–,–,–,57.0,–,–
CCCCS(=O)(=O)Nc1ccc(Cc2ccncc2)cc1,–,–,–,–,–,–
COc1ccc(-c2ccc(-c3nnc(Cc4ccc(OC)c(OC)c4)o3)cc2)cc1,–,–,–,–,–,2.6
COc1cc2c(cc1OC)-c1cc(Nc3ccc4c(c3)OCCO4)nc(=O)n1CC2,–,–,–,–,–,–
COc1cc2[nH]c(=O)n(CCC(=O)NC3CCCC3)c(=O)c2cc1OC,–,–,–,–,–,2.02
CC(=O)CC(C)(C)n1nnc(-c2ccccc2)n1,–,–,–,–,–,–
CCOC(=O)c1[nH]c2cc(OC)c(OC)cc2c1NC(=O)C(C)N1CCN(Cc2ccccc2)CC1 (stereo unspecified),–,–,·,–,–,2.49
N#Cc1nc(-c2ccco2)oc1NCCc1ccccc1,–,–,–,–,–,2.1
c1cncc(Nc2nc(-c3cccs3)cs2)c1,–,–,–,–,–,–
CCCNC(=O)N1CCN(c2nc(C(C)C)c3c(c2C#N)CC(C)(C)OC3)CC1,–,–,–,–,–,–
COC(=O)c1ccc(-c2ccc(CNCC(O)c3ccccc3)o2)cc1 (stereo unspecified),–,–,·,–,–,2.93
Cc1ccc(S(=O)(=O)c2c(N)n(/N=C/c3ccco3)c3nc4ccccc4nc23)cc1,–,–,–,–,–,3.2
SMILES,PMK inhibit,A340 absorber,DPM-DC inhibit,MK inhibit,NADH coupling,Fluor 339 460
CCOc1ccc(C(=O)OCc2nnc(-c3cccs3)o2)cc1OC,–,–,–,–,–,–
CN(C)C=Nc1ncc2c3ccccc3n(CCN(C)C)c2c1C#N,–,–,–,–,–,2.3
CCOC(=O)c1c(-c2cccs2)csc1NC(=O)c1ccncc1,–,–,·,–,–,2.2
Cc1nn(-c2ccccc2)c2nc(-c3ccncc3)cc(C(=O)NCc3ccco3)c12,–,–,–,–,–,–
O=C(Oc1ccc2c3c(c(=O)oc2c1)CCCC3)c1ccco1,–,–,·,–,–,2.2
COc1ccc(N(CC(=O)Nc2cccc(SC)c2)S(C)(=O)=O)cc1,–,–,–,–,–,–
CCOC(=O)CSc1nnc(N)s1,–,–,–,–,–,–
c1ccc(-c2nnc(Cn3c4ccccc4c4nc5ccccc5nc43)o2)cc1,–,–,·,–,–,3.6
COc1ccc(-c2nc(N3CCOCC3)nc3nn4c(C)c(CCC(=O)O)c(C)nc4c23)cc1,–,–,·,–,–,4.99
CC(=O)Nc1ccc(S(=O)(=O)N2CCN(CC(=O)NC3CCCC3)CC2)cc1,–,–,–,–,–,–
COc1ccccc1NC(=O)c1cc2ccc(O)cc2o/c1=N\O,–,–,–,–,–,–

# Screening results: PubChem, SRMLSC
